HSD17B inh – blocks hydroxysteroid 17-beta dehydrogenase activity | Q99714 | recombinant HSD17B10, NADH fluorescence kinetic | Potency, µM (titrated, usually from 57.1 µM), inactives show top-dose activity change, negative = inhibition, hits mostly inhibitors | actives 7.6% (n = 75,000) | AID 893;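 further: the protocol describes HADH2 (HSD17B10) and not the HSD17B4 of the title; potency means the concentration at half of the fitted maximal effect; on the % scale 0 is the no-effect control and ±100 the full control effect; nearly all actives have a fitted effect of over 70% in size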
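Enzyme plus compound, 15 min room temperature; substrate mix added (NAD+ 1 mM, beta-hydroxybutyryl-CoA 90 uM final); plates read kinetically for NADH fluorescence. HADH2 was His-tagged, E. coli-derived, 20 nM.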
A350 fluor – A350 region autofluorescence | max dye-equivalent concentration, M | actives 11% (n = 59,000) | Compound autofluorescence, 340/450 nm, Alexa 350 dye-equivalents; hits give high values; in the data active means max dye-equivalent concentration above about 10 nM; inconclusive means mostly about 1.1 nM to 9.6 nM
4MU fluor – 4-MU region autofluorescence; compound autofluorescence, 340/450 nm, 4-MU equivalents; hits give high values; max dye-equivalent concentration, M; actives 11% (n = 59,000); AID 589; in the data active means max dye-equivalent concentration above about 10 nM; inconclusive means mostly about 1.1 nM to 9.6 nM
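Compounds in 100 mM Tris, pH 8.0, sat 15 min at room temperature before fluorescence was read at 340 nm excitation/450 nm emission; a per-plate six-point 4-MU standard curve converted signals to dye-equivalent concentration at each compound concentration.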
HADH2 inh – blocks human hydroxyacyl-CoA dehydrogenase type II. Q99714. recombinant HADH2, NADH fluorescence, beta-hydroxybutyryl-CoA. Potency, µM (highest dose often 57.1 µM), for inactives: at the top dose activity change, negative = inhibition, actives largely listed as inhibitors. actives 3.4% (n = 73,000). AID 886; further: potency means the concentration at half of the fitted maximal effect; on the % scale 0 is the no-effect control and ±100 the full control effect; nearly all actives have a fitted effect of over 60% in size
Target sequence (Q99714 whole entry, looked up, one chain of several): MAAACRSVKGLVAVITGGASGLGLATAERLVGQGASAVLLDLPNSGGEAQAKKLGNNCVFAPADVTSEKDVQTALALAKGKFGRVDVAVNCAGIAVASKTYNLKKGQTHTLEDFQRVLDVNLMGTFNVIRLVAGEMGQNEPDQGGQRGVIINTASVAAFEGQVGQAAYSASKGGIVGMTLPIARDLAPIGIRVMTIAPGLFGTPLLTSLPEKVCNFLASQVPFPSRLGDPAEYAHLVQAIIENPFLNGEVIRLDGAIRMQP
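His-tagged recombinant enzyme from E. coli, 20 nM, preincubated 15 min RT with compound; reaction started with 1 mM NAD+ and 90 uM beta-hydroxybutyryl-CoA in 100 mM Tris-HCl pH 9.0. NADH fluorescence (ex 360/em 450) read over 4 min; last-minus-first difference.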
CRE-bla Fsk – alters forskolin-stimulated CRE reporter signaling in CHO cells; CHO CRE-bla reporter (cAMP response element driving beta-lactamase), forskolin EC10, beta-lactamase ratio; Potency, µM (highest dose often 38.2 µM), without a hit: at the top dose activity change, negative = inhibition, hits mostly activators; actives 2.5% (n = 71,000); active means well fitted activation curve with a large enough effect in the signal ratio, with a control signal flat, not every such curve was filed as active; inconclusive means small, poorly fitted or top-dose-only effect, or effect the other way, or a change in a side signal; the % refers to the signal ratio; further: potency means the concentration at half of the fitted maximal effect; % of control where 0% means no effect
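Cells were plated overnight at 37 °C, exposed to compound titrations plus EC10 NKH 477 for 3 h, then given CCF4 dye for 2 h at room temperature. Blue/green (460/530 nm) ratio was converted to %Activity and AC50 values calculated.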
AID923 – qHTS Assay for Allosteric/Competitive Inhibitors of Caspase-1: Spectroscopic Profiling in AFC Spectral Region | compound fluorescence, AFC spectral region (405/520 nm) | Potency, µM (top dose mostly 57.5 µM), inactives show at the highest dose fluorescence increase, most hits filed as activators | actives 1.1% (n = 75,000); further: potency means the concentration at half of the fitted maximal effect; 0% is about no effect
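Baseline compound fluorescence (AFC region, 405 nm ex/520 nm em) taken from the intercept of kinetic reads with 50 nM caspase-1 and 5 uM Ac-WEHD-AFC; normalized to an on-plate AFC standard curve; compounds titrated up to 57 uM.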
* hit, by the source's call; [ ] = another dose, or the depositor's remark. Only some compounds are listed: those with a hit (about 14% of all), similar ones and a draw of the others. Unless noted, the call rests on the fitted dose curve; in most records, active means well fitted curve in the direction sought with a large enough effect; inconclusive means small, poorly fitted or top-dose-only effect, or another doubt; inactive means no such curve, though single readings can be large; an effect the other way counts as inactive or inconclusive.

Results for NC(=O)/N=N/C(N)=O ?
HSD17B inh: 13µM*; HADH2 inh: 0.025µM*; CRE-bla Fsk: 1.3µM*; AID923: 1%

What do the screens show for `COCCNC(=O)c1cc2c(-c3ccccc3F)nn(C)c2s1`?
HSD17B inh: 32µM*; A350 fluor: inactive; 4MU fluor: inactive; HADH2 inh: inconclusive; CRE-bla Fsk: inconclusive; AID923: 0%

How did Cc1cccc2cc(CN(Cc3ccco3)C(=O)c3cccs3)c(=O)[nH]c12 do in these assays?
HSD17B inh: 20µM*; A350 fluor: 2.1e-07M*; 4MU fluor: 2.1e-07M*; HADH2 inh: inconclusive; CRE-bla Fsk: -13%; AID923: 1%

What do the screens show for `CCOC(=O)c1c(-c2cccs2)csc1NC(=O)CN1CCOCC1`?
HSD17B inh: -18%; A350 fluor: inactive; 4MU fluor: inactive; HADH2 inh: -13%; CRE-bla Fsk: 13µM*; AID923: 2%

How did C=CC(=O)OCCOCCOC(=O)C=C do in these assays?
HSD17B inh: -1%; HADH2 inh: inconclusive; CRE-bla Fsk: inconclusive; AID923: 2%

Results for N=C(N)SCCc1ccncc1 ?
HSD17B inh: 11%[11.4 µM]; A350 fluor: inactive; 4MU fluor: inactive; HADH2 inh: -15%[11.4 µM]; CRE-bla Fsk: 11%[7.6 µM]; AID923: -1%[11.5 µM]

What do the screens show for `O=C(O)C1OC(O)C(O)C(O)C1O` (configuration not stated)?
HSD17B inh: -11%; AID923: 2%

Results for C[N+]12CCC(CC1)[C@@H](OC(=O)C(O)(c1ccccc1)c1ccccc1)C2 ?
HSD17B inh: 1%[25.6 µM]; A350 fluor: inconclusive; 4MU fluor: inconclusive; HADH2 inh: -12%[25.6 µM]; CRE-bla Fsk: 3%[17.1 µM]; AID923: -2%[25.7 µM]

What do the screens show for `O=C(O)[C@@H]1[C@@H](C(=O)NCc2cccnc2)[C@@H]2C=C[C@@H]1O2`?
HSD17B inh: -4%[11.4 µM]; A350 fluor: inactive; 4MU fluor: inactive; HADH2 inh: 6%[11.4 µM]; CRE-bla Fsk: -1%[7.6 µM]; AID923: -3%[11.5 µM]

How did O=C(COc1ccc(S(=O)(=O)NC2CCCC2)cc1)N1CCCCCC1 do in these assays?
HSD17B inh: -9%; A350 fluor: inactive; 4MU fluor: inactive; HADH2 inh: 1%; CRE-bla Fsk: 1%; AID923: -2%

What do the screens show for `CC1CN(S(=O)(=O)c2ccc(C(=O)Nc3sc4c(c3C(N)=O)CCN(C)C4)cc2)CC(C)O1` (configuration not stated)?
HSD17B inh: 2%; HADH2 inh: -11%; CRE-bla Fsk: 5%; AID923: 4%

How did O=c1ccn([C@H]2O[C@H](CO)[C@@H](O)[C@@H]2O)c(=O)[nH]1 do in these assays?
A350 fluor: inactive; 4MU fluor: inactive; HADH2 inh: 10%; CRE-bla Fsk: 16%

Results for COc1cc(Nc2cc(C)nc3nc(C)nn23)cc(OC)c1OC ?
HSD17B inh: 5%; HADH2 inh: 4%; CRE-bla Fsk: 4µM*; AID923: -5%

How did COc1cccc(CNc2nc3nc(C)cc(C)n3n2)c1 do in these assays?
HSD17B inh: 32µM*; A350 fluor: 1.1e-08M*; 4MU fluor: 1.2e-08M*; HADH2 inh: inconclusive; CRE-bla Fsk: inconclusive; AID923: -2%

What do the screens show for `Cc1ccc(S(=O)(=O)N(Cc2cc3cc4c(cc3[nH]c2=O)OCCO4)CC2CCCO2)cc1` (configuration not stated)?
HSD17B inh: inconclusive; A350 fluor: 4.2e-08M*; 4MU fluor: 4.6e-08M*; HADH2 inh: -6%; CRE-bla Fsk: 1%; AID923: 2%

What do the screens show for `CCCn1c(=O)c2[nH]c(-c3ccccc3)nc2n(CCC)c1=O`?
HSD17B inh: 32µM*; HADH2 inh: 5%; CRE-bla Fsk: 0.2µM*; AID923: -3%

Results for Cc1ccc(-n2c(C)c3c(C)nnc(C)c3c2C)cc1 ?
HSD17B inh: -3%; A350 fluor: 3.1e-08M*; 4MU fluor: 2e-08M*; HADH2 inh: -6%; CRE-bla Fsk: 0%; AID923: 3%

What do the screens show for `COc1ccc2[nH]c(=O)c(CN(CCO)C(=O)c3ccccc3F)cc2c1`?
HSD17B inh: 25µM*; A350 fluor: 3.9e-07M*; 4MU fluor: 3.3e-07M*; HADH2 inh: -11%; CRE-bla Fsk: inconclusive; AID923: 0%

What do the screens show for `CCCc1cc(=O)oc2cc(C)cc(OCc3nn[nH]n3)c12`?
HSD17B inh: 32µM*; A350 fluor: 6.8e-08M*; 4MU fluor: 5.2e-08M*; HADH2 inh: 32µM*; CRE-bla Fsk: -1%; AID923: 0%

How did N#Cc1c2n(cnc1=O)CCCCC2 do in these assays?
HSD17B inh: 5%; HADH2 inh: inconclusive; CRE-bla Fsk: -2%; AID923: 2%

What do the screens show for `Clc1cc(Cl)c(Cl)cc1Cl`?
HSD17B inh: 1%; HADH2 inh: 1%; CRE-bla Fsk: -10%; AID923: 1%

What do the screens show for `Cc1n[nH]c(C)c1S(=O)(=O)N1CCN(c2ccccn2)CC1`?
HSD17B inh: 25µM*; A350 fluor: inactive; 4MU fluor: inactive; HADH2 inh: 3%; CRE-bla Fsk: -2%; AID923: -1%

How did Cc1ccc(S(=O)(=O)N(CC(=O)O)c2ccc(Cl)cc2)cc1 do in these assays?
HSD17B inh: 12%; HADH2 inh: -4%; AID923: 2%

Results for Cn1c(=O)[nH]c(=O)c2c1nc(N1CCCC1)n2CCCSc1nc2ccccc2o1 ?
HSD17B inh: 8%; A350 fluor: inactive; 4MU fluor: inactive; HADH2 inh: 11%; CRE-bla Fsk: inconclusive; AID923: -1%

How did C[C@@]12CCC(=O)C=C1CC[C@H]1[C@H]3CC[C@](O)(C(=O)CO)[C@]3(C)CC[C@@H]12 do in these assays?
A350 fluor: inactive; 4MU fluor: inactive; HADH2 inh: inconclusive; CRE-bla Fsk: inconclusive

What do the screens show for `O=C(O)CC[C@]1(C(=O)O)CCC(=O)c2ccccc21`?
HSD17B inh: 5%[11.4 µM]; A350 fluor: inactive; 4MU fluor: inactive; HADH2 inh: 3%[11.4 µM]; CRE-bla Fsk: 12%[7.6 µM]; AID923: 3%[11.5 µM]

Source: PubChem BioAssay
